Laboratory results as given in ChEMBL document CHEMBL2218924, “A broad activity screen in support of a chemogenomic map for kinase signalling research and drug discovery” (Biochem J, 2013).

How the values were obtained:
[1] = molecular target: T1, Serine/threonine-protein kinase 17A (Homo sapiens) (UniProt Q9UEE5); conditions: at 10 µM
T1 sequence (whole entry): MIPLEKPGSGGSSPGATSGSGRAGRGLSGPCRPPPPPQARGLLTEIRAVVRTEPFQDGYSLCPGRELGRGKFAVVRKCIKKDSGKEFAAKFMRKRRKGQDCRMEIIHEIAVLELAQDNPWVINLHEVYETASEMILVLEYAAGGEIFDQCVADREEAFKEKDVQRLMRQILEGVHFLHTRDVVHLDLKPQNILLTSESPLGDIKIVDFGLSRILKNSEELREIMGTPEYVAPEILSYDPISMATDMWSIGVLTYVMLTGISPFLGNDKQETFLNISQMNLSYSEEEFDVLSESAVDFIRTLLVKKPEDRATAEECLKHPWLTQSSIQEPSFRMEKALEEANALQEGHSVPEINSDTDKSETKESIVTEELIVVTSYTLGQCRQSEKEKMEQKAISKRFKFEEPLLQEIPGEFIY

[2] = molecular target: T2, Dual specificity tyrosine-phosphorylation-regulated kinase 2 (Homo sapiens) (UniProt Q92630); conditions: at 1 µM
T2 sequence (whole entry): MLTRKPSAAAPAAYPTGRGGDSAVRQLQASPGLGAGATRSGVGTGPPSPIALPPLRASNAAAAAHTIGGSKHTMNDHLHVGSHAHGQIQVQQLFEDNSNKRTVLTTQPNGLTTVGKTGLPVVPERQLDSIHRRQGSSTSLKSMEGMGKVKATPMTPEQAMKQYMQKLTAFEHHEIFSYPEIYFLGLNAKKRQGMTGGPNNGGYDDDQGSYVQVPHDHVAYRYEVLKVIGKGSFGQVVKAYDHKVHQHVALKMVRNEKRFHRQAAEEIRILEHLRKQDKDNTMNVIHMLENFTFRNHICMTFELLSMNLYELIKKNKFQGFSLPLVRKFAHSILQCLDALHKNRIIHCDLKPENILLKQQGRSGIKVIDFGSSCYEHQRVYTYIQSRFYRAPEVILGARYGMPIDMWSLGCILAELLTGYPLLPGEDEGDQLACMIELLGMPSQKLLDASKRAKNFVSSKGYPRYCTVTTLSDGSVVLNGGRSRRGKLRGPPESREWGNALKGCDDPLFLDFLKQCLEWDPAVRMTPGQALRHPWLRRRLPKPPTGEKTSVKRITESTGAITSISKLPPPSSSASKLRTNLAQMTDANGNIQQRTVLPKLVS

[3] = molecular target: T2, Dual specificity tyrosine-phosphorylation-regulated kinase 2 (Homo sapiens); conditions: at 10 µM
[4] = molecular target: T3, Ephrin type-A receptor 1 (Homo sapiens) (UniProt P21709); conditions: at 1 µM
T3 sequence (whole entry): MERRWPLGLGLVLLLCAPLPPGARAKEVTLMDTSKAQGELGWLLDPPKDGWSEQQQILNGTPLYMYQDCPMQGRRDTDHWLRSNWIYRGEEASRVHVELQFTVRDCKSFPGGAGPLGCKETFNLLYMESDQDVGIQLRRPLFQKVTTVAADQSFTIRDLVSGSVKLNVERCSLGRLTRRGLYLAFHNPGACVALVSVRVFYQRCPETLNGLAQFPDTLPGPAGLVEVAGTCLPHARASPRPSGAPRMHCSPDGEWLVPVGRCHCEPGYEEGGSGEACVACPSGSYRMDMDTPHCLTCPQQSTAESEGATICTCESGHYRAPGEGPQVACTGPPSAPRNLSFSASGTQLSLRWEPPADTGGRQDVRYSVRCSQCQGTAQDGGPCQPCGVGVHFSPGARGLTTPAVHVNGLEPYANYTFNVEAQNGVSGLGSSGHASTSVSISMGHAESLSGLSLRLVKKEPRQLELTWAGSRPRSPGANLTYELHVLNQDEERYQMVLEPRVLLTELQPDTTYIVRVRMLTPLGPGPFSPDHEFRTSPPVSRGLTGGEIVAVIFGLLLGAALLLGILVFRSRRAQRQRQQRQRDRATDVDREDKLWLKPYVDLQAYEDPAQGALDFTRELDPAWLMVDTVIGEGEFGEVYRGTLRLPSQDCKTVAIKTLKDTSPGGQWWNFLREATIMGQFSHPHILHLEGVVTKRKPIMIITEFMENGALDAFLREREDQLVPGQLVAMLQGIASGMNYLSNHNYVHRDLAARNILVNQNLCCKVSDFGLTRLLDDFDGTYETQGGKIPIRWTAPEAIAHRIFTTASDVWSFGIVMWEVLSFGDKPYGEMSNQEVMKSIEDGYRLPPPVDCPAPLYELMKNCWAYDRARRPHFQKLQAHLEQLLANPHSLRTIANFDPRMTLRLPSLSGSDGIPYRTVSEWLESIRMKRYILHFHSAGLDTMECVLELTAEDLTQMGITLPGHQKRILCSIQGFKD

[5] = molecular target: T3, Ephrin type-A receptor 1 (Homo sapiens); conditions: at 10 µM
[6] = molecular target: Ephrin type-A receptor 2 (Homo sapiens) (UniProt P29317); conditions: at 1 µM
Sequence of Ephrin type-A receptor 2 (Homo sapiens) (P29317 whole entry): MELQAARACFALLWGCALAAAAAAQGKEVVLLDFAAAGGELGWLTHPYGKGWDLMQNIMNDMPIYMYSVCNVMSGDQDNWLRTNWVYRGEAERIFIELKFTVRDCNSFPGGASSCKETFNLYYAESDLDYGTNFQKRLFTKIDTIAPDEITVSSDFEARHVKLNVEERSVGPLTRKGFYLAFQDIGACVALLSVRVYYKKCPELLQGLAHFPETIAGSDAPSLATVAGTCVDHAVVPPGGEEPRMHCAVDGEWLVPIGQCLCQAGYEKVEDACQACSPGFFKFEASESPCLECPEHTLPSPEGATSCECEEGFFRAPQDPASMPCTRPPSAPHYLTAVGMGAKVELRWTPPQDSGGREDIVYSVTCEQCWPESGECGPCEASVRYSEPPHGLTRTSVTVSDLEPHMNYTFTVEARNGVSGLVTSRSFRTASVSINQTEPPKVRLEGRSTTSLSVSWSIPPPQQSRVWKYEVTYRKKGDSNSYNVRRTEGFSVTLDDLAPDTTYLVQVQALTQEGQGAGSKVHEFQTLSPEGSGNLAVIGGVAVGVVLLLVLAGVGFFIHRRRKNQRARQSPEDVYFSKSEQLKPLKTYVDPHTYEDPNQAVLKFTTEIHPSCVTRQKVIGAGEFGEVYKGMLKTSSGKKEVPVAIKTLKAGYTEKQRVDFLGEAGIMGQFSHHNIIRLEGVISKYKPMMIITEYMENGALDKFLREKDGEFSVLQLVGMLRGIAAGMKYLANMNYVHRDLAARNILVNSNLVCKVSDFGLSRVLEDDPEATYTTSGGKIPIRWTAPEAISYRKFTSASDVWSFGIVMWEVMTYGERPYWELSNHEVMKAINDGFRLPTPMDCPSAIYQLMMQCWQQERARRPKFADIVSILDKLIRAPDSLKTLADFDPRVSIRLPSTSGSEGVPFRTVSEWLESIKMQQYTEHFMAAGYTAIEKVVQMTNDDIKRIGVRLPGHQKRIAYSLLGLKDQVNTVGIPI

[7] = molecular target: Ephrin type-A receptor 2 (Homo sapiens) (UniProt P29317); conditions: at 10 µM
[8] = molecular target: T4, Ephrin type-A receptor 3 (Homo sapiens) (UniProt P29320); conditions: at 1 µM
T4 sequence (whole entry): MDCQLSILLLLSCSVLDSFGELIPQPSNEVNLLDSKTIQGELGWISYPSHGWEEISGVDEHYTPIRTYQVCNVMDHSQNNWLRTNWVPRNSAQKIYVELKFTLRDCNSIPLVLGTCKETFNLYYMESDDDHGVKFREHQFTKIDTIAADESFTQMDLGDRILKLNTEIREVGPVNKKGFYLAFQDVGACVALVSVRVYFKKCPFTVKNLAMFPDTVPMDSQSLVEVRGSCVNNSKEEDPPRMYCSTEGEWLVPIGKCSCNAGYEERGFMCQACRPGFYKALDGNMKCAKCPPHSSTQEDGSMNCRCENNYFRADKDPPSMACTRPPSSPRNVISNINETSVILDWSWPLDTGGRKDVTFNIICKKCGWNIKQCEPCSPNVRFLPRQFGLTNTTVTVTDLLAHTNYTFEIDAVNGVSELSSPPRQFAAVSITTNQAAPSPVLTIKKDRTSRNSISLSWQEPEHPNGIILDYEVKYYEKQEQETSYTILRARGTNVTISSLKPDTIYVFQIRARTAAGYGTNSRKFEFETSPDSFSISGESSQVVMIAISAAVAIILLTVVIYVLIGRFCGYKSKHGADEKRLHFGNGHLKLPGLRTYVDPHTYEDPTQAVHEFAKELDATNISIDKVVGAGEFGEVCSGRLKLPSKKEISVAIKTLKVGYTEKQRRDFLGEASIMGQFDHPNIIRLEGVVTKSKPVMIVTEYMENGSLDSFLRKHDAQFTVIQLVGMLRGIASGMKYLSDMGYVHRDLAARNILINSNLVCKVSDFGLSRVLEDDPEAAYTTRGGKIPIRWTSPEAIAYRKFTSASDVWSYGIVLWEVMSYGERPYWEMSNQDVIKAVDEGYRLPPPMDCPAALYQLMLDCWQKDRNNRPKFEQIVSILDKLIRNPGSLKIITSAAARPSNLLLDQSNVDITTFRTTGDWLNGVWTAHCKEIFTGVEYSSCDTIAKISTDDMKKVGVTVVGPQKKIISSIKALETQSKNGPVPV

[9] = molecular target: T4, Ephrin type-A receptor 3 (Homo sapiens); conditions: at 10 µM
[10] = molecular target: Ephrin type-A receptor 4 (Homo sapiens) (UniProt P54764); conditions: at 1 µM
Sequence of Ephrin type-A receptor 4 (Homo sapiens) (P54764 whole entry): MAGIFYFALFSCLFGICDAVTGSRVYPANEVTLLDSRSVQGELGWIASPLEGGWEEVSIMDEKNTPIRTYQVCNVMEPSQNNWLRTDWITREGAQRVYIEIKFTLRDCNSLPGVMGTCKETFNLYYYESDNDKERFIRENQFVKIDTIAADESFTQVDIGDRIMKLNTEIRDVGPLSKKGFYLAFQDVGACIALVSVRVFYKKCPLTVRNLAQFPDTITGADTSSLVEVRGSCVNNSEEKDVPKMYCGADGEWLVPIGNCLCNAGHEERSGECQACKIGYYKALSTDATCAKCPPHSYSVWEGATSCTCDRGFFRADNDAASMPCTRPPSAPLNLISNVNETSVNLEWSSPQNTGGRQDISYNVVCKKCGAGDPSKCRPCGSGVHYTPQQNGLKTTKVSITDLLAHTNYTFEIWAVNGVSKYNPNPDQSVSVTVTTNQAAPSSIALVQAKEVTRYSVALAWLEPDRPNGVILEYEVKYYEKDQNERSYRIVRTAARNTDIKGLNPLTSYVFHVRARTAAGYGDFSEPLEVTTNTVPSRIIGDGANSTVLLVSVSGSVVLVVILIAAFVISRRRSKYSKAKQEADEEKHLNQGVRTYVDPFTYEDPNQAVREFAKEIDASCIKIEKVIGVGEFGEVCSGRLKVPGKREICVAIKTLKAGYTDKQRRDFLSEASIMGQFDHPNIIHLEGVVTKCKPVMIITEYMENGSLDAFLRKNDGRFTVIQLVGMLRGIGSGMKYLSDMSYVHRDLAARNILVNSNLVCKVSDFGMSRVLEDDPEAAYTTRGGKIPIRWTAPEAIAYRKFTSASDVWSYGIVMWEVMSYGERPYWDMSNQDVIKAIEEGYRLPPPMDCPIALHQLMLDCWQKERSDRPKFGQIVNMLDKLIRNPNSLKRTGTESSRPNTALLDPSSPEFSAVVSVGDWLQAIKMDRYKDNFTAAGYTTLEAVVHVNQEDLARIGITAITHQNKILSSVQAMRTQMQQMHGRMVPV

[11] = molecular target: Ephrin type-A receptor 4 (Homo sapiens) (UniProt P54764); conditions: at 10 µM
[12] = molecular target: Ephrin type-A receptor 5 (Homo sapiens) (UniProt P54756); conditions: at 1 µM
Sequence of Ephrin type-A receptor 5 (Homo sapiens) (P54756 whole entry): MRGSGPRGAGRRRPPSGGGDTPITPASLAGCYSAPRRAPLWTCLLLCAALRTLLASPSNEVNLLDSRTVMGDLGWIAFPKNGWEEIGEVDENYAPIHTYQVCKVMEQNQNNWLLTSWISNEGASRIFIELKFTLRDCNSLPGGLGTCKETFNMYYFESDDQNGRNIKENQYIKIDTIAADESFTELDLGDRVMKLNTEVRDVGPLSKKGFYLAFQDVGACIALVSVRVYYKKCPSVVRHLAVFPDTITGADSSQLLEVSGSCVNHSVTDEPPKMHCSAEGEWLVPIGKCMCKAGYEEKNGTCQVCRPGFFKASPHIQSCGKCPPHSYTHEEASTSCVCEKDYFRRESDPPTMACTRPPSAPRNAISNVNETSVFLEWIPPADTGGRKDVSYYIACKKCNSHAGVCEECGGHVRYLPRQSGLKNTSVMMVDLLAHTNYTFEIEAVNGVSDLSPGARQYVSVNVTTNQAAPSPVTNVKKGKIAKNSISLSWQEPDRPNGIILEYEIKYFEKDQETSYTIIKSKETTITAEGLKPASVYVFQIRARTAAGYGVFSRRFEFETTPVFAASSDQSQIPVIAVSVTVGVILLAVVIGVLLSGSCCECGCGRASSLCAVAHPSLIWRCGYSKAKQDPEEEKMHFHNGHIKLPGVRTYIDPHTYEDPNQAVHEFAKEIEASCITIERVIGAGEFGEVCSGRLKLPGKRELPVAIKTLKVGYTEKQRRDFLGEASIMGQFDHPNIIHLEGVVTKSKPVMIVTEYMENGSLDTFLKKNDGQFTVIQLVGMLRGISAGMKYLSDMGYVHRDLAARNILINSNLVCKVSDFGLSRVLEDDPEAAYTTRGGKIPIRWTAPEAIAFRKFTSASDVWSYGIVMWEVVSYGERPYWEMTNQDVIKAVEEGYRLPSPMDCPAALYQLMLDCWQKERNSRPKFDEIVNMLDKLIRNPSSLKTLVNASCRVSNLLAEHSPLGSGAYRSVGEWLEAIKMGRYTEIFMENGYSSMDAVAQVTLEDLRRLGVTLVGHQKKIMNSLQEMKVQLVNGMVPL

[13] = molecular target: Ephrin type-A receptor 5 (Homo sapiens) (UniProt P54756); conditions: at 10 µM
[14] = molecular target: Ephrin type-A receptor 7 (Homo sapiens) (UniProt Q15375); conditions: at 1 µM
Sequence of Ephrin type-A receptor 7 (Homo sapiens) (Q15375 28-998 limits assumed): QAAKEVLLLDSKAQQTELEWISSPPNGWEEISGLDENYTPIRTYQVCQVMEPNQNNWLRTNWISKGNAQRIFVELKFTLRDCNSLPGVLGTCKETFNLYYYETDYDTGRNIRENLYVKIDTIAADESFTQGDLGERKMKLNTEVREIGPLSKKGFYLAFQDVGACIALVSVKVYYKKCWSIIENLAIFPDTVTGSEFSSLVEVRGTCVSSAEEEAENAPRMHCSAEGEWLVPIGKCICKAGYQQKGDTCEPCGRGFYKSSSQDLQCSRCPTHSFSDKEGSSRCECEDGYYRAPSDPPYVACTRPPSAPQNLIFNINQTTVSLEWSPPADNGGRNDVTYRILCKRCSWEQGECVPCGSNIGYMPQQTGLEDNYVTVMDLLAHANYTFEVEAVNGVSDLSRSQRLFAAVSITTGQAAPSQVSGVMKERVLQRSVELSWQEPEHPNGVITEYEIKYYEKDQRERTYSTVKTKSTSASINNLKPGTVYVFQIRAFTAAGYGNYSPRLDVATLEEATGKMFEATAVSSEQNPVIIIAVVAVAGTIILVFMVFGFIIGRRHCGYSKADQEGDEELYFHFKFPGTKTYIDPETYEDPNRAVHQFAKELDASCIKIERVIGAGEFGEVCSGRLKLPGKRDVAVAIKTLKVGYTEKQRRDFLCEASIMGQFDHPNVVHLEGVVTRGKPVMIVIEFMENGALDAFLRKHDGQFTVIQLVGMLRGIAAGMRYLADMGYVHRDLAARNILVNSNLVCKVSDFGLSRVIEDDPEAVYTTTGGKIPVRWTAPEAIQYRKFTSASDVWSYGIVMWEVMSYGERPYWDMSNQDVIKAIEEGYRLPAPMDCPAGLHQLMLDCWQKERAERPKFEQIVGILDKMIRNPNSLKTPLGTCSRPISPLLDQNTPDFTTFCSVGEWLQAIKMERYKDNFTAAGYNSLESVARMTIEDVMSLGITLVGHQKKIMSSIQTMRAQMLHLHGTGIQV

[15] = molecular target: Ephrin type-A receptor 7 (Homo sapiens) (UniProt Q15375); conditions: at 10 µM
[16] = molecular target: T5, Ephrin type-A receptor 8 (Homo sapiens) (UniProt P29322); conditions: at 1 µM
T5 sequence (whole entry): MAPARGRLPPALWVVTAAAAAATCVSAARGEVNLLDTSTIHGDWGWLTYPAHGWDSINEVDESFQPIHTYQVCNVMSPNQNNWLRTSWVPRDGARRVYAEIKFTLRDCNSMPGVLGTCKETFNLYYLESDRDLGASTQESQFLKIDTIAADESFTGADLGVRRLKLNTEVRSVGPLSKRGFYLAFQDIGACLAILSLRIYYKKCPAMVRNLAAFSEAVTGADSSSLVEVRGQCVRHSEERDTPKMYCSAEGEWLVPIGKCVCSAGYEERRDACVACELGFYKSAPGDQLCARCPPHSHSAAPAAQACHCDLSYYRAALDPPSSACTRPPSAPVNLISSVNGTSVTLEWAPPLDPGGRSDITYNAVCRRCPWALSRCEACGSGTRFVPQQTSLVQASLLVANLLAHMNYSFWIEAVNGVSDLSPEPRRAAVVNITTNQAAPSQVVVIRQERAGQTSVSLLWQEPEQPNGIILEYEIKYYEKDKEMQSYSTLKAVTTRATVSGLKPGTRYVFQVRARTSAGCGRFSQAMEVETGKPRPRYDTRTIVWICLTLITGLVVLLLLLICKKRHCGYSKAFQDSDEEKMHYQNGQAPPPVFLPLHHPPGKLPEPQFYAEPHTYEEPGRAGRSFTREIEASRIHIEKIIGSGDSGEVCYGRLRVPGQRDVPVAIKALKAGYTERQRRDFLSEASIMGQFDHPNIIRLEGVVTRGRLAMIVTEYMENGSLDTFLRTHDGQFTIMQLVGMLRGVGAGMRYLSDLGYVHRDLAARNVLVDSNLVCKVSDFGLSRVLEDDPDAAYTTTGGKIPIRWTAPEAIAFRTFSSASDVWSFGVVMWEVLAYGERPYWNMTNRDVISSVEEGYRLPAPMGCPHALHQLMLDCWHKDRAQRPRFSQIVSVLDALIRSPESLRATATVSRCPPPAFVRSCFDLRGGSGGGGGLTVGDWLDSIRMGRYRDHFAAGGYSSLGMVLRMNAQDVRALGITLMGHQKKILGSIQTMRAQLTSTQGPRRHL

[17] = molecular target: T5, Ephrin type-A receptor 8 (Homo sapiens); conditions: at 10 µM
[18] = molecular target: T6, Ephrin type-B receptor 1 (Homo sapiens) (UniProt P54762); conditions: at 1 µM
T6 sequence (whole entry): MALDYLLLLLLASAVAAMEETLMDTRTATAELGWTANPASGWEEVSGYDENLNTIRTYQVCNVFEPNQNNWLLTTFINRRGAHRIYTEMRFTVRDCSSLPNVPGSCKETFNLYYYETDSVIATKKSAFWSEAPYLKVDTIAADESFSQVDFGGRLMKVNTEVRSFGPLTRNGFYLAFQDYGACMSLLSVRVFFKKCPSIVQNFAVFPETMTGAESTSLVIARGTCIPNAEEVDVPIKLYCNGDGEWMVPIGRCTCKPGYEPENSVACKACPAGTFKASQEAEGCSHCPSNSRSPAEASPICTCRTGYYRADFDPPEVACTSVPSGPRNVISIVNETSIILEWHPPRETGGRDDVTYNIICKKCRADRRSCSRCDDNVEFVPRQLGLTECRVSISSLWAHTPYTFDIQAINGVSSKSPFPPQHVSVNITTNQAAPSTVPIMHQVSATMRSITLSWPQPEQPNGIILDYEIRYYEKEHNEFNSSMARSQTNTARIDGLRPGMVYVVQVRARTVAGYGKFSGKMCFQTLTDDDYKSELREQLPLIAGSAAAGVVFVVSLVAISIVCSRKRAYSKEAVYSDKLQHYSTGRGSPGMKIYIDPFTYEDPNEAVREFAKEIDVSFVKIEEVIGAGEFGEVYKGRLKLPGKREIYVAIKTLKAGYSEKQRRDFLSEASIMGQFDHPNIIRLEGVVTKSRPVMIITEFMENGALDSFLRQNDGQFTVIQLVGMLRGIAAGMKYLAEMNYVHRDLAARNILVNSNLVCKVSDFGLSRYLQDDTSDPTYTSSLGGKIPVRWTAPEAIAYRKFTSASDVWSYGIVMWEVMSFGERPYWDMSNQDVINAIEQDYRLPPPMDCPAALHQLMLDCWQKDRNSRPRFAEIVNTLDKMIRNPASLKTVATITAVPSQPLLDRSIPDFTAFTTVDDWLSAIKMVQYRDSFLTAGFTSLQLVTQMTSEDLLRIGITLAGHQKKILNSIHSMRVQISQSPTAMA

[19] = molecular target: Epidermal growth factor receptor (Homo sapiens) (UniProt P00533); conditions: at 1 µM
[20] = molecular target: Epidermal growth factor receptor (Homo sapiens) (UniProt P00533); conditions: at 10 µM

SMILES | residual activity [1] [%] | residual activity [2] [%] | residual activity [3] [%] | residual activity [4] [%] | residual activity [5] [%] | residual activity [6] [%] | residual activity [7] [%] | residual activity [8] [%] | residual activity [9] [%] | residual activity [10] [%] | residual activity [11] [%] | residual activity [12] [%] | residual activity [13] [%] | residual activity [14] [%] | residual activity [15] [%] | residual activity [16] [%] | residual activity [17] [%] | residual activity [18] [%] | residual activity [19] [%] | residual activity [20] [%]
O=Nc1c(-c2c(O)[nH]c3ccccc23)[nH]c2ccccc12 | 4 | 79 | 20 | 55 | 61 | 61 | 16 | 58 | 9 | 96 | 83 | 59 | 9 | 70 | 15 | 84 | 43 | 59 |  | 
CCN(CC)CCCCN1c2ccccc2Oc2ccc(Cl)cc21 | 138 | 105 | 103 | 102 | 124 | 108 | 109 | 113 | 97 | 116 | 100 | 108 | 113 | 105 | 103 | 98 | 114 | 100 | 124 | 127
CCC(=O)Nc1ccc2ncnc(Nc3cccc(Br)c3)c2c1 | 77 | 99 | 82 | 71 | 89 | 105 | 90 | 105 | 82 | 106 | 92 | 101 | 99 | 92 | 76 | 97 | 88 | 97 |  | 
